# Cdc25B block: inhibitors of human Cdc25B phosphatase; recombinant Cdc25B, OMFP fluorescence Ex485/Em525; inhibition, %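 (compounds tested at 10 µM final in the well)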; 65,000 tested, 0.1% active; in the data active = inhibition above about 50%
# Target sequence (P30305 whole entry, looked up): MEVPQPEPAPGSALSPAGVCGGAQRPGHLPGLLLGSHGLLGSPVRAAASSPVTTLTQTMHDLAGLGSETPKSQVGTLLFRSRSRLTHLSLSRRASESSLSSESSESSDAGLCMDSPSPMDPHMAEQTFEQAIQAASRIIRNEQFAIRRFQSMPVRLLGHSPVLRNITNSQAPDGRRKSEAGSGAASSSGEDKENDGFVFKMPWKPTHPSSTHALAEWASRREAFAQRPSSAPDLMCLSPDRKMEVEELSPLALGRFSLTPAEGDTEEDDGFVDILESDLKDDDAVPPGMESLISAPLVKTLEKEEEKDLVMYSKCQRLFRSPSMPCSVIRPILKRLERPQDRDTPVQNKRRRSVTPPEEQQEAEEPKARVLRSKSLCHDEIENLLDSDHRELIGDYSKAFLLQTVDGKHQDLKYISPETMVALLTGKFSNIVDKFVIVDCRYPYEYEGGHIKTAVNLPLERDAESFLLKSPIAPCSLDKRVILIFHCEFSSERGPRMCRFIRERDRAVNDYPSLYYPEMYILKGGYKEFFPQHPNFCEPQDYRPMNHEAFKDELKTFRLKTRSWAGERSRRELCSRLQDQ
# FXIIa inh mix: inhibitors of human coagulation factor XIIa, pooled mixtures | 62,000 tested, 0.2% active | purified FXIIa, fluorogenic substrate | P00748 | inhibition, % at 5 µM;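 also: 0% = enzyme without compound and 100% = no enzyme blank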
# DUSP1 inh: inhibitors of human MKP-1 phosphatase. recombinant MKP-1, OMFP hydrolysis fluorescence. 65,000 tested, 0.15% active. AID 374. P28562. inhibition, %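 (compounds tested at a single concentration somewhere between 10 and 100 µM)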;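 active = inhibition above about 50%, limit read from the data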;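 also: 0% = DMSO max control wells and 100% = wells with enzyme stopped by NaOH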
# LYP act: increases human PTPN22 phosphatase activity. Q9Y2R2. recombinant LYP, DiFMUP fluorescence; 0 = plate median, 100 = signal doubled. activation, % at 2 µM. 96,000 tested, 0.11% active. AID 697;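 active = activation at 2 µM above a set limit, the mean plus 5 SD, cut at about 37% in these data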
# LYP inh 2: inhibitors of human LYP (PTPN22) phosphatase; Q9Y2R2; recombinant LYP catalytic domain, DiFMUP fluorescence; inhibition, % at 2 µM; 96,000 tested, 0.21% active;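 active = inhibition at 2 µM at or above a set limit, the screen mean plus 3 SD, cut at about 24% in these data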;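 also: 0% = DMSO with enzyme and 100% = enzyme fully blocked by orthovanadate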
# FXIa mix inh: blocks human factor XIa in pooled compound mixtures | P03951 | purified FXIa, fluorogenic substrate | inhibition, % at 5 µM | 62,000 tested, 0.19% active | AID 680;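 also: each value is inhibition by a whole ten-compound pool holding the compound; 0% = enzyme with no mixture and 100% = wells lacking enzyme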
# * = called active by the depositor; nt = not tested or not shown. Most compounds without a hit are left out; they make up all but 0.63% or so of the library. Rule as the data show it, unless noted: active = inhibition above about 20% (passing the limit was not always enough); inactive = the rest.
SMILES,Cdc25B block,FXIIa inh mix,DUSP1 inh,LYP act,LYP inh 2,FXIa mix inh
O=C(CNC(=O)c1cccs1)NCCN1CCN(c2ccccc2F)CC1,-3,9,-2,nt,nt,21*
CCOC(=O)C1=C(O)/C(=C/c2ccc(C)o2)SC1=NC(=O)c1ccccc1C,nt,nt,nt,-9,9,nt
CCCCN(C(=O)CSc1nnc(Nc2ccc(C)c(C)c2)s1)c1c(N)n(Cc2ccccc2)c(=O)[nH]c1=O,nt,nt,nt,-25,26*,nt
Cc1cc(C)n2nc(SCc3cc(=O)oc4cc(O)ccc34)nc2n1,nt,nt,nt,-28,29*,nt
COc1ccc2c(c1)c(=O)oc1cc(OCC(=O)N3CCc4ccccc4C3)ccc12,nt,nt,nt,-18,16,nt
CCCCCCc1cc2cc(-c3nnc(-c4cc(OC)c(OC)c(OC)c4)o3)c(=O)oc2cc1O,nt,nt,nt,-43,43*,nt
COc1ccc2cc3cc(C(=O)N4CCN(Cc5ccc6c(c5)OCO6)CC4)oc3nc2c1,7,3,5,-27,26*,1
O=C(N/N=C/c1ccc2ccccc2c1)c1ccc(COc2ccc3c(c2)CCC3)o1,nt,nt,nt,-31,33*,nt
Cc1cc(=O)oc(C)c1C(=O)NCCCN1CCN(c2ccccc2F)CC1,1,7,11,-10,8,37*
O=C(O)CSC12CC3CC(C1)CC(C(=O)O)(C3)C2,-13,-4,-9,nt,nt,24*
CCCOc1ccc(-c2nnn(CC(=O)c3ccc4c(c3)OCCO4)n2)cc1,-14,9,-24,4,-5,5
[O-]/C(=C(\C(=S)Nc1cccc2ccccc12)[n+]1ccccc1)c1ccc2c(c1)OCCO2,nt,nt,nt,-7,8,nt
CCOC(=O)c1cccc(NC(=O)c2cccs2)c1,5,8,-17,1,-1,2
COc1ccc2cc3cc(C(=O)NCc4ccc5c(c4)OCO5)oc3nc2c1,31,-1,11,5,-5,1
O=C(CN1CCC(n2nnc3cc(F)ccc32)CC1)NC1CC1,-17,7,-6,nt,nt,7
CCn1cnc2sc(C(=O)N(Cc3ccc(N(C)C)cc3)Cc3ccco3)c(C)c2c1=O,9,-20,14,nt,nt,23*
Cc1ccc(-c2cc(C(=O)Nc3ccc4c(c3)OCCO4)c3ccccc3n2)cc1,nt,nt,nt,2,3,nt
NC(=O)C1CCN(C(c2ccccc2Cl)c2nnnn2CC2CCCO2)CC1 (stereo unspecified),-18,7,8,-29,29*,2
COc1ccc(OCC(=O)OCCN2C(=O)c3ccccc3C2=O)cc1,-4,4,8,-4,3,-1
C=CCn1c(N)cc(=O)nc1SC(C)C(=O)Nc1cccc2ccccc12 (stereo unspecified),nt,nt,nt,-1,0,nt
O=C(CCN1C(=O)c2ccccc2C1=O)Oc1ccc2ccccc2c1,nt,nt,nt,-74,75*,nt
COc1ccc(CCn2c(SCC(=O)Nc3cc(C)on3)nc3ccsc3c2=O)cc1OC,-12,22*,20,-12,9,8
CCc1nnc(NC(=O)c2cnccn2)s1,2,2,-11,9,-14,21*
CCOC(=O)c1c(NC(=O)c2cccs2)sc2c1CC(C)(C)OC2,-13,-20,0,nt,nt,21*
CC(=O)Nc1ccc(NC(=O)c2ccccc2CC[N+](=O)[O-])cc1,nt,nt,nt,-40,42*,nt
SMILES,Cdc25B block,FXIIa inh mix,DUSP1 inh,LYP act,LYP inh 2,FXIa mix inh
Cc1ccc2c(C)nc(NC3=NCN(CCc4ccccc4)CN3)nc2c1,-7,7,2,nt,nt,2
O=C1CN(CC(=O)N2CCCCC2)c2ccccc2O1,10,5,11,12,-13,0
CCOc1ccc(C2C=C(c3ccc(C)cc3)Nc3nnnn32)cc1 (stereo unspecified),0,4,-11,6,-8,8
CCCCNC(=O)C1CCN(c2nc(OC)nc(OC)n2)CC1,nt,nt,nt,7,-6,nt
Nc1nnnn1/N=C/c1ccccc1C(F)(F)F,6,9,-1,-70,69*,-18
O=C1CN(CC(=O)N2CCOCC2)c2ccccc2O1,0,22*,10,1,-2,9
COc1ccc(C2/C(=C(/O)c3ccccc3)C(=O)C(=O)N2CC(C)O)c(OC)c1 (stereo unspecified),-12,7,-7,5,-5,-27
O=C(c1ccco1)N1CCN(C(c2ccccc2Cl)c2nnnn2CC2CCCO2)CC1 (stereo unspecified),2,-13,5,-2,1,8
Clc1cccc(Cl)c1/C=N\Nc1nccs1,nt,nt,nt,-4,8,nt
COc1ccc(OC)c(-c2cc(C(=O)Nc3c(C)nn(Cc4ccccc4)c3C)no2)c1,-7,9,10,-8,6,20*
Cc1cccc(N(CC(=O)N/N=C/c2cc([N+](=O)[O-])ccc2Cl)S(C)(=O)=O)c1C,nt,nt,nt,-3,7,nt

# Assay outcomes deposited in PubChem by several laboratories.
